Most compounds without a hit are left out; they make up all but 1.8% or so of the library.
PriA SSB inh = inhibitors of Klebsiella pneumoniae PriA binding to SSB C-terminal tail | AlphaScreen SSBct-PriA binding, biotinylated peptide | inhibition, % at 33 µM | actives 0.6% (n = 430,000); in the data active = inhibition mostly above about 37%, no sharp cut-off; inactive = mostly below about 20%;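 note: plate controls were negative control peptide for no effect and reference peptide for full effect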
PrPC TRFRET = cell surface PrPC inhibition, primary TR-FRET screen. TR-FRET read-out. inhibition, % at 13.8 µM. actives 0.43% (n = 370,000); in the data active = inhibition above about 24%; note: 0% = median of the test wells and 100% = reference compound wells
PrP UTR inh = suppresses PrP 5' UTR mRNA reporter expression; cell-based PrP 5' UTR mRNA reporter, plate reader; inhibition, % (concentration not given with the values); actives 0.35% (n = 340,000); AID 488862; in the data active = inhibition above about 52%; note: 0 = median of the neutral control wells
PfHsp40 yeast = restores yeast growth despite PfHsp40 toxicity; actives 0.68% (n = 340,000); S. cerevisiae expressing PfHsp40, growth rescue, ATP luminescence; AID 504582; growth rescue, % at 12.5 µM; in the data active = growth rescue above about 28%, passing the limit was not always enough;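 note: yeast W303a lacking pdr1 and pdr3 grown in galactose medium; growth measured after three days at 30 °C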
MazEF act = increases E. coli MazEF RNase cleavage of RNA | activation, % at 20 µM | actives 0.32% (n = 350,000) | AID 504720 | FAM/BHQ RNA-DNA oligo cleavage fluorescence, 5 h; in the data active = activation above about 50%
Target sequence (P0AE70 whole entry, looked up): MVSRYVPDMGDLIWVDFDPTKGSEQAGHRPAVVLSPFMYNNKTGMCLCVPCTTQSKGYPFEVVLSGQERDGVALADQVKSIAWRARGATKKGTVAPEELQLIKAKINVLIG
The depositor's hits bear a star; ? = inconclusive; nt = no result given; ! = repeats disagree.

SMILES | PriA SSB inh | PrPC TRFRET | PrP UTR inh | PfHsp40 yeast | MazEF act
COc1ccc(CNC(=O)C2CCN(S(=O)(=O)c3c(C)n[nH]c3C)CC2)cc1 | -5.7 | 0.8 | -18.4 | -1.2 | -2.6
CC(=NNC(=O)C1COc2ccccc2O1)c1ccccn1 (centres undefined) | 61.5* | nt | nt | nt | nt
CCCCC[n+]1cccc2c3ccccc3ccc21 | -12.5 | -13.6 | -20.8 | 0.5 | 7.4
C/C(=N\NC(=O)COc1ccc([N+](=O)[O-])cc1)c1ccco1 | nt | -8.6 | -16.3 | 1.1 | 1.6
Cc1ccc(N=Cc2sc(O)c3ccccc23)c(C)c1 | -2.4 | -1.8 | -107.3 | -0.5 | 691.0*
COc1ccc(OC)c(Nc2nc(CC(=O)NCc3ccncc3)cs2)c1 | 12.0 | nt | nt | nt | nt
CCn1c(SC)nnc1-c1nn(-c2ccccc2)ccc1=O | -3.2 | 1.6 | -4.2 | -0.2 | 1.1
Cc1ccc(N=C2NC(=O)/C(=C/c3cccs3)S2)cc1C | 2.9 | -0.6 | -34.3 | -0.6 | 54.3*
Clc1ccc(OCc2cn3cccnc3n2)c2ncccc12 | 1.8 | -8.4 | -22.0 | -0.5 | 19.4
O=C(CSc1cccc2cccnc12)Nc1ccc(SC(F)F)cc1 | 85.3* | nt | nt | nt | nt
O=P(Nc1cccnc1)(Oc1ccccc1Cl)Oc1ccccc1Cl | 1.3 | 3.6 | -19.9 | 411.4* | 12.7
Cc1ccccc1Cn1cnc2c(cnn2CCNC(=O)c2ccc([N+](=O)[O-])o2)c1=O | -2.0 | nt | nt | nt | nt
O=c1c2cc(Cl)ccc2nc(-c2ccccc2Cl)n1O | -8.4 | 5.9 | -21.3 | 11.9 | 13.9
COc1cccc(NC(=S)NCCC(c2ccccc2)c2ccccc2)c1 | -8.1 | 9.2 | -12.8 | 2.6 | -4.0
C=CCC[C@H](Cc1ccc(F)cc1)C(=O)OC[C@H](Cc1c[nH]c2ccccc12)NC(=O)[C@H](CC=C)CC(=O)NCCO | 13.9 | -1.0 | -11.8 | 32.2* | 10.2
O=C(Nc1ccc(Cl)cn1)c1cccc(S(=O)(=O)N2CCCCCC2)c1 | nt | -0.2 | nt | nt | -2.4
O=S(=O)(NCCCn1ccnc1)c1cccc2cnccc12 | 41.0* | nt | nt | nt | nt
C=CCN1C(=O)/C(=C/c2ccc(Br)s2)C(=O)NC1=S | -19.1 | -4.5 | -57.2 | 0.3 | 72.1*
O=C(CN1C(=O)NC2(CCc3ccccc32)C1=O)c1cccs1 (centres undefined) | -2.8 | -8.4 | nt | -0.7 | 1.5
O=C(Cc1c[nH]c2ccccc12)N1CC(c2nc(-c3cccc(C(F)(F)F)c3)no2)C1 | -8.0 | nt | nt | nt | nt
Cc1cc(C)c2cc(CN(Cc3cccnc3)C(=O)c3ccc(F)cc3)c(Cl)nc2c1 | 4.4 | -4.7 | -4.3 | -0.2 | -4.1
Oc1c(Cl)cc(Cl)c2cccnc12 | 83.0*! | -0.8 | -10.1 | 10.0 | 1.0
COC(=O)c1nn2c(C(F)(F)F)cc(-c3ccc(Br)o3)nc2c1Br | -5.7 | -8.7 | nt | 0.9 | 111.0*
CC(=NNc1ncc(Cl)cc1Cl)c1ccccn1 | 46.9* | nt | nt | nt | nt
CCCCCCCSc1cc(OC)c(CCN(C)C)cc1OC | 49.5* | -4.9 | 0.0 | -0.6 | 12.5
SMILES | PriA SSB inh | PrPC TRFRET | PrP UTR inh | PfHsp40 yeast | MazEF act
CCC(=O)Nc1ccc(C(=O)Cn2ncc(Cl)c(Cl)c2=O)cc1 | -0.9 | -17.4 | -11.7 | 0.1 | 0.0
NC(N)=NN=Cc1ccc(N(c2ccccc2)c2ccccc2)cc1 | -11.4 | nt | nt | nt | nt
Cc1onc(-c2ccccc2)c1-c1nnc(CN2CCN(S(=O)(=O)c3ccccc3)CC2)o1 | -1.9 | 7.3 | -8.1 | -1.5 | 1.5
Oc1ccc(C=Nc2ccc(N3CCOCC3)cc2)c(O)c1 | 1.3 | -6.1 | -3.7 | 1.9 | -6.7
CCCN1CCCc2cc(CCNC(=O)C(=O)Nc3ccc(OC)cc3OC)ccc21 | 36.0 | nt | nt | nt | nt
CC(C)=CCc1c(O)cc(O)c2c1OC(c1ccc(O)cc1)CC2=O (centres undefined) | 2.3 | 5.1 | -34.2 | 262.4* | -0.8
COc1ccc2nc(SCC(C)=O)c(C#N)cc2c1 | -17.1 | -6.0 | -150.6 | 3.1 | 934.1*
COc1ccc(C(=O)Nc2nc(-c3ccccn3)cs2)cc1S(=O)(=O)N1CCOCC1 | 46.4* | 2.4 | 35.3 | 0.6 | 9.6
COc1ccc(-[n+]2c(-c3ccccc3)cc(-c3ccc(C)cc3)cc2-c2ccccc2)cc1 | 11.1 | 29.1* | -12.8 | -1.1 | -10.7
Nc1[nH]c(=O)ncc1F | -2.2 | 2.4 | -0.3 | 370.1* | 9.0
C=CCN1C(=O)/C(=C2/Sc3ccccc3N2CC)SC1=S | -8.2 | 1.0 | -9.9 | 0.2 | 161.8*
Cc1nn(CCC(=O)O)c2nc(-c3cccnc3)cc(C(F)(F)F)c12 | -2.9 | -2.8 | 0.5 | -1.4 | -6.4
O=S(=O)(c1ccccc1F)N1CCCc2ccccc21 | -32.4 | 2.6 | -12.7 | -1.2 | -0.6
S=C(NN=Cc1ccccn1)N(Cc1ccccn1)Cc1ccccn1 | 95.6* | -4.2 | 23.6 | 1.0 | 7.0
N#CC1=C(N)OC2=C(CN(Cc3ccccc3)C/C2=C\c2cccnc2)C1c1cccnc1 (centres undefined) | 6.3 | -10.9 | -26.4 | -0.3 | 7.3
CCSc1nnc(NC(=O)c2ccccn2)s1 | 86.4* | 0.0 | -17.6 | ? | 4.2
CCC(=O)Nc1nnc(S(=O)(=O)N2CCCC2)s1 | 1.2 | -6.5 | -12.9 | -0.7 | 4.9
Cc1ccc(NC(=O)C2CCN(c3nnc(-n4cccc4)s3)CC2)cc1C | nt | 3.4 | nt | nt | nt
Cc1ccc([N+](=O)[O-])cc1S(=O)(=O)NCc1cccnc1 | -1.5 | -15.6 | -21.8 | -0.6 | 4.7
O=C(Nc1ccc2c(c1)CCC2)c1cc2ccccc2o1 | -14.9 | 2.1 | -136.9 | 132.3* | 0.1
COc1ccc(CC(=O)Nc2nc3ccc(F)cc3s2)cc1S(=O)(=O)N1CCOCC1 | -9.0 | -1.8 | -20.5 | -1.2 | 0.6
CCOC(=O)/C(C#N)=C\c1ccc2c(c1)OCO2 | -8.9 | 1.1 | -39.6 | -0.4 | -1.6
O=C(CSc1cccc2cccnc12)Nc1cccc(C(F)(F)F)c1 | 125.5* | nt | nt | nt | nt
O=S(=O)(c1ccc(Cl)cc1)N1CCN=C1SCc1cccc(Cl)c1 | 100.7* | 11.9 | -59.9 | 3.1 | 1.8
CCc1ccc([C@@H]2CC=C(C(=O)O)[C@H](c3ccc(C)cc3)N2S(=O)(=O)c2ccc(C)cc2)cc1 | 0.8 | -2.0 | -59.7 | 13.6 | 3.9
COc1cc(C=O)cc(OC)c1OS(=O)(=O)c1ccc(NC(C)=O)cc1 | -3.5 | 4.5 | -23.3 | 0.2 | 0.8
CC(C)OC(=O)Nc1ccc2c(c1)N(C(=O)CCN(C)C)c1ccccc1CC2 | -21.1 | 0.5 | -19.5 | -1.3 | 5.8
O=C(CN1C(=O)COc2ccccc21)Nc1ccccc1 | 37.2 | nt | nt | nt | nt
O=C(O)CCC(=NNc1ccccc1[N+](=O)[O-])c1cccs1 | 42.3* | nt | nt | nt | nt

Assay outcomes (PubChem)
